# Assay outcomes from PubChem BioAssay.
# CYP2C19 act: cytochrome P450 2C19 (human) activation | 96,000 tested, under 10 active | recombinant CYP2C19, luciferin-H EGE luminescence; stronger effect = higher value; 0 = fully inhibited enzyme, 1 = untreated enzyme | activation factor at 5 µM;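 active means activation factor of at least 2 at 5 µM in the primary screen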;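 further: 0 = wells with 2.5 mM tranylcypromine and 1 = vehicle-only wells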
# CYP2C9 activ: increases human cytochrome P450 2C9 activity; P11712; hit rate 1.4% among 96,000; activation factor at 5 µM; recombinant CYP2C9, luciferin-H conversion, luminescence; stronger effect = higher value; factor 1 = untreated enzyme, 0 = blocked;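 active means activation factor of 2 or more for CYP2C9 at a 5 µM dose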;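 further: 0 = sulfaphenazole-blocked wells and 1 = vehicle-only wells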
# CYP2C19 inhib: human CYP2C19 inhibition; P33261; CYP2C19 Supersomes, luciferin-H EGE luminescence, 30 min; inhibition, % at 5 µM; hit rate 21% among 96,000; AID 778;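 active means CYP2C19 inhibition above a set limit at 5 µM in the primary screen, cut at about 50% in these data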;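 further: plate controls were negative control wells for no effect and 2.5 mM tranylcypromine positive control for full effect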
# PLAP act: activators of human placental alkaline phosphatase. P05187. purified PLAP enzyme, luminescent substrate read-out; stronger effect = higher value. activation fold at 20 µM. hit rate 1.2% among 96,000; in the data active means activation fold above about 2
# Target sequence (P05187 whole entry, looked up): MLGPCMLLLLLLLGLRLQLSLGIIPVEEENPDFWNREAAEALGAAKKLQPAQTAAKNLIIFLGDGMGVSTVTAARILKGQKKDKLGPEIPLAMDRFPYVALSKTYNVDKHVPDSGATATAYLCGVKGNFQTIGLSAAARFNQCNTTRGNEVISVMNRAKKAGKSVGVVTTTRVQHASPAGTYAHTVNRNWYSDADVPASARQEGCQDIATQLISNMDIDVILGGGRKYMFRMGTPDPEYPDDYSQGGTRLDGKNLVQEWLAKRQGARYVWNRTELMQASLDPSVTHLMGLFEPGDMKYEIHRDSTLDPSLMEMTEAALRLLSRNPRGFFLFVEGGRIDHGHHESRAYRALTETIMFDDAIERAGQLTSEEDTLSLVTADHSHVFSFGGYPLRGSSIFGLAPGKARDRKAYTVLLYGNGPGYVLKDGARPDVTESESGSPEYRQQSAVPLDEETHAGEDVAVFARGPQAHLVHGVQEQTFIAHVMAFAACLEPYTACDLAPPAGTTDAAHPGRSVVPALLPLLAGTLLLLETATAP
# CYP2C9 inhib: inhibitors of human CYP2C9 | P11712 | CYP2C9 Supersomes, luciferin-H conversion, luminescence | inhibition, % at 5 µM | hit rate 20% among 96,000;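 active means blocking of liver enzyme CYP2C9 beyond about 50% at 5 µM, limit read from the data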
# Numbers without * were called inactive. This is a sample that favours compounds with a hit; in the whole collection about 31% have one here.
SMILES,CYP2C19 act,CYP2C9 activ,CYP2C19 inhib,PLAP act,CYP2C9 inhib
O=C(c1ccccc1)N1CCCC(c2ccc(Cl)cc2)=N1,0.4,0.6,56.8*,1,44.8
COCCNC(=S)NNC(=O)c1ccco1,1,1.1,-3.5,2.1*,-7.8
CN1CCc2c(sc3nc(SCC(=O)N4CCOCC4)nc(N)c23)C1,0.9,0.8,7.4,0.8,17.9
C=CCn1c(COc2cccc(C)c2)nnc1SCC(=O)NC(=O)NCc1ccco1,0.7,1.6,29.2,1,-61.5
CCOc1ccccc1CNc1ccc(N2CCOCC2)c(C(=O)O)c1,1,1,-1.8,1.1,0.7
COc1cc(C)nc(NCc2ccccc2)n1,0.4,0.6,61.3*,1,44.1
CCCc1n[nH]c2c1C(=O)CC(C)(C)C2,1,1.1,1.1,0.9,-7.0
CCCc1cc(=O)n2c([nH]c3ccccc32)c1C#N,1,0.4,-2.5,0.9,56.4*
Cc1ccc(S(=O)(=O)Cn2nnnc2C(CC(C)C)N2CCN(c3ccc(F)cc3)CC2)cc1 (stereo not drawn),0.8,0.6,23.4,1.1,42.4
O=C(OCCN1C(=O)c2ccccc2C1=O)c1cccs1,0.5,0.7,45.9,1.2,28.3
O=S(=O)(Nc1cccc2nsnc12)c1ccccc1,0.3,0.1,71.4*,1,85.8*
O=C(O)CCCCCNS(=O)(=O)c1ccc(Cl)cc1,1.2,1.2,-20.4,1,-21.6
O=C(CC1CC2CCC1C2)OCC(=O)c1c[nH]c2ccccc12 (stereo not drawn),0.3,1.2,70.2*,0.9,-18.5
Cc1ccc2c(c1)c1c(n2CC(O)Cn2c(C)nc3ccccc32)C(=O)CCC1 (stereo not drawn),1,0.1,2.5,1.6,86.1*
COc1cc(OC)cc(-c2nnc(SCC(=O)N3CCCC3)o2)c1,1,1.2,3.2,0.8,-21.9
Cc1ccnc2nc(C(=O)Nc3nccs3)nn12,0.9,1,5.0,1.3,2.2
Nc1nncn1C(=O)c1cc(Br)ccc1Cl,1,1.2,-3.3,0.8,-24.1
O=C(Cn1cc(C(F)(F)F)ccc1=O)N1CCN(S(=O)(=O)c2ccccc2)CC1,1.1,1.2,-10.3,1.1,-23.2
COC(=O)c1c(NC(=O)CSc2nnc(-c3ccco3)n2Cc2ccccc2)sc(C)c1C,0.8,0.4,18.4,1.4,61.8*
COc1ccc2occ(C(=O)c3cccs3)c2c1,0.2,0.5,75.1*,0.7,52.9*
COC(=O)c1ccc(CSc2nc3c(c(=O)n2-c2ccc(C)cc2)SCC3)o1,0.4,0.1,64.6*,1.4,93.2*
O=C(OCCN1C(=O)CCC1=O)c1ccc(S(=O)(=O)N2CCCCC2)cc1,1,0.9,-3.2,1,7.5
CC1(C)CC(=O)C(C2C3=C(CC(C)(C)CC3=O)Oc3ccccc32)=C(O)C1 (stereo not drawn),0.9,0.6,7.8,1.7,43.5
Cc1ccccc1-c1cc(C(=O)Nc2sc(C)c(C)c2C(N)=O)c2ccccc2n1,0.3,0,69.1*,1.5,98.0*
CCN(CC)CCNC(=O)CS(=O)Cc1nc(-c2ccccc2Cl)oc1C (stereo not drawn),0.9,0.8,6.5,1.3,17.5
SMILES,CYP2C19 act,CYP2C9 activ,CYP2C19 inhib,PLAP act,CYP2C9 inhib
CCOc1ccc(CNc2ccc3c(c2)nc(C)n3C)cc1,0.6,0.9,37.5,0.9,9.1
Nc1nc(SCC(=O)NCC2CCCO2)n[nH]1 (stereo not drawn),1.1,0.9,-5.1,0.9,7.0
O=C(CSc1nncs1)NCc1ccc2c(c1)OCO2,0.4,0.9,59.1*,0.8,13.9
COc1ccc(NC(=O)Cn2cccc2)cc1Cl,0.7,1,27.8,1,1.5
Cc1cc(C)c2nc(N3CCCN(C(=O)c4ccco4)CC3)c(C#N)cc2c1,0.3,0.1,73.3*,1.7,86.9*
COc1ccc(N2C(=O)CC(N3CCC(O)(c4ccc(Br)cc4)CC3)C2=O)cc1 (stereo not drawn),1,1,-1.0,1.2,4.8
CC(C)CC(=O)NC1(C(F)(F)F)C(=O)Nc2c1c(=O)n(C)c(=O)n2C (stereo not drawn),1.1,1,-8.0,1,-1.1
CCOc1cc(CNc2ccc3cn[nH]c3c2)ccc1OC,0.1,0.3,88.3*,1.4,74.9*
Cc1ccccc1Nc1nc(-c2sc(NC(=O)c3ccc([N+](=O)[O-])cc3)nc2C)cs1,0.5,0.6,52.5*,1.2,44.5
NC1=NC(c2ccccc2Cl)n2c(nc3ccccc32)N1 (stereo not drawn),1,1,-2.7,1.4,-3.0
COc1ccc(OC)c(NC(=O)C2CCN(c3cc(-c4ccccc4)nc4ncnn34)CC2)c1,0.5,0.7,51.8*,0.8,32.5
CC(=O)NC(Cc1ccccc1)C(=O)N1CCN(C(=O)c2cccs2)CC1 (stereo not drawn),1,1.1,-3.9,1.2,-7.6
CCN(CC(=O)Nc1ccc2c(c1)OCCO2)CC(=O)Nc1cc(C)on1,0.7,0.6,31.8,1.2,37.5
C#CCOc1ccc2c(C)cc(=O)oc2c1,0.4,1,64.4*,1.1,2.2
Cc1cc2occ(CC(=O)Nc3nccs3)c2cc1C(C)C,1.2,1,-16.7,0.9,-1.4
CCN1CNC(=S)N(c2cc(C)ccc2C)C1,1,1.1,-3.1,0.9,-6.6
O=C(Nc1cnc2sc3c(n2c1=O)CCCC3)c1ccc(F)cc1,0.9,0.8,9.5,1.1,15.7
CC1(C)OC(=O)N(Cc2ccco2)C1(C)O (stereo not drawn),1,1.1,0.0,1.3,-5.7
CCNC(=O)NC(=O)C(C)SCc1ccccc1C (stereo not drawn),0.3,0.6,67.4*,1,43.6
O=C(Nc1ccc(Cc2ccncc2)cc1)C1CCC(N2C(=O)C3CC=CCC3C2=O)CC1 (stereo not drawn),0.4,0.3,58.4*,1.1,67.4*
O=C(COc1ccccc1)N(CCc1ccccc1)c1nc(-c2ccc(F)cc2)cs1,1,0.2,3.3,1,80.6*
CCC(C)NC(=O)CSc1nnc(-c2ccncc2)n1-c1ccc(OC)cc1 (stereo not drawn),0,0.1,99.5*,1.3,86.1*
CCn1c(SCC(=O)NCCc2ccccc2)nnc1-c1ccco1,0.9,0.9,11.7,1,7.3
CN(Cc1ccccc1)Cc1nc2c(c(=O)n(C)c(=O)n2C)n1CCCc1ccccc1,0.2,0.1,82.9*,1.1,93.8*
CC(=O)N(CCC(Cc1ccccc1)c1ccc2c(c1)OCO2)Cc1ccc(Cl)cc1 (stereo not drawn),0.2,0.2,75.5*,1.5,75.2*
CCN(CC)C(=O)C(Sc1ccccc1)c1ccccc1 (stereo not drawn),0.1,0.9,90.5*,1,12.3
COc1cccc(CNc2nc3ccccc3n2CCN2CCCCC2)c1,0.5,0.5,49.9,1.7,52.3*
Cc1ccccc1NS(=O)(=O)c1ccc(F)cc1,0,0.4,95.7*,0.8,63.5*
